From PubChem BioAssay AID1159580 (chemical genetic matrix, 2015)
About 2,000 (36%) of roughly 5,500 compounds were called active. Inconclusive results (about 18%) are left out. The list shows a part of the results. Unmarked numbers belong to inactive results. Rule as the data show it: active = normalized growth mostly below about 0.91 (no sharp cut-off); inconclusive = no clear call, values can overlap the other calls; inactive = mostly above about 0.92.

Assay: chemical genetic growth profiling, strain panel (AID 1159580);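 also: tested at 20 µM; growth read once vehicle control cultures reached saturation at 30 °C; 1 = growth at the plate median or of vehicle wells; lower values mean less growth of the strain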
Details: growth OD
[1] = S. cerevisiae deletion strains, locus YAL013W, strain DEP1, stronger effect = lower value
[2] = S. cerevisiae deletion strains, locus YBR229C, strain ROT2, stronger effect = lower value
[3] = S. cerevisiae deletion strains, locus YCL061C, strain MRC1, stronger effect = lower value
[4] = S. cerevisiae deletion strains, locus YDL101C, strain DUN1, stronger effect = lower value
[5] = S. cerevisiae deletion strains, locus YDR150W, strain NUM1, stronger effect = lower value
[6] = S. cerevisiae deletion strains, locus YEL061C, strain CIN8, stronger effect = lower value
[7] = S. cerevisiae deletion strains, locus YGR078C, strain PAC10, stronger effect = lower value
[8] = S. cerevisiae deletion strains, locus YHR030C, strain SLT2, stronger effect = lower value
[9] = S. cerevisiae deletion strains, locus YHR087W, strain rtc3, stronger effect = lower value
[10] = S. cerevisiae deletion strains, locus YJR043C, strain POL32, stronger effect = lower value
[11] = S. cerevisiae deletion strains, locus YJR075W, strain HOC1, stronger effect = lower value
[12] = S. cerevisiae deletion strains, locus YKL190W, strain CNB1, stronger effect = lower value
[13] = S. cerevisiae deletion strains, locus YLR039C, strain RIC1, stronger effect = lower value
[14] = S. cerevisiae deletion strains, locus YLR058C, strain SHM2 (second series), stronger effect = lower value
[15] = S. cerevisiae deletion strains, locus YLR085C, strain ARP6, stronger effect = lower value
[16] = S. cerevisiae deletion strains, locus YLR262C, strain YPT6, stronger effect = lower value
[17] = S. cerevisiae deletion strains, locus YML094W, strain GIM5, stronger effect = lower value
[18] = S. cerevisiae deletion strains, locus YMR219W, strain ESC1, stronger effect = lower value
[19] = S. cerevisiae deletion strains, locus YNL153C, strain GIM3, stronger effect = lower value
[20] = S. cerevisiae deletion strains, locus YNL298W, strain CLA4 (second series), stronger effect = lower value
[21] = S. cerevisiae deletion strains, locus YNL322C, strain KRE1, stronger effect = lower value
[22] = S. cerevisiae deletion strains, locus YNR030W, strain Alg12, stronger effect = lower value
[23] = S. cerevisiae deletion strains, locus YPL055C, strain LGE1, stronger effect = lower value
[24] = S. cerevisiae deletion strains, locus YPL241C, strain CIN2, stronger effect = lower value
[25] = S. cerevisiae deletion strains, locus YPR135W, strain CTF4, stronger effect = lower value

With CC(=O)C1COc2ccc(C)cc2C1=O (stereo not drawn) the normalized growth [1] was 0.972, the normalized growth [2] was 0.898 (active) and the normalized growth [3] was 0.916. For the same compound, the normalized growth [4] was 0.838 (active), the normalized growth [5] was 0.984 and the normalized growth [6] was 0.924. The normalized growth [7] was 0.952, the normalized growth [8] was 0.291 (active) and the normalized growth [9] was 0.916. The normalized growth (S. cerevisiae deletion strains, locus YJL187C, strain SWE1, stronger effect = lower value) was 0.888 (active), the normalized growth [10] was 0.931 and the normalized growth [11] was 0.903. The normalized growth [12] was 0.832 (active), the normalized growth [13] was 0.173 (active) and the normalized growth [14] was 0.923 (active). For the same compound, the normalized growth [15] was 0.44 (active), the normalized growth [16] was 0.176 (active) and the normalized growth [17] was 0.848 (active). The normalized growth [18] was 0.928 (active), the normalized growth (S. cerevisiae deletion strains, locus YMR263W, strain SAP30, stronger effect = lower value) was 0.96 and the normalized growth [19] was 0.954. For the same compound, the normalized growth [20] was 0.855, the normalized growth [21] was 0.979 and the normalized growth [22] was 0.901. The normalized growth [23] was 0.93, the normalized growth [24] was 0.914 and the normalized growth [25] was 0.58 (active).

In the case of c1ccc(Sc2c(-c3ccccc3)nc3ccccn23)cc1, the normalized growth [1] is reported as 0.895 (active), the normalized growth [2] is reported as 0.9 (active) and the normalized growth [3] is reported as 0.906 (active). For the same compound, the normalized growth [4] was 0.929, the normalized growth [5] was 0.8 and the normalized growth [6] was 0.869 (active). For the same compound, the normalized growth [7] was 0.884 (active), the normalized growth [8] was 0.193 (active) and the normalized growth [9] was 0.921. The normalized growth [10] was 0.93, the normalized growth [11] was 0.833 (active) and the normalized growth [12] was 0.79 (active). The normalized growth [13] was 0.657 (active), the normalized growth [14] was 0.899 (active) and the normalized growth [15] was 0.275 (active). The normalized growth [16] was 0.78 (active), the normalized growth [17] was 0.886 and the normalized growth [18] was 0.897 (active). For the same compound, the normalized growth [19] was 0.931, the normalized growth [20] was 0.781 (active) and the normalized growth [21] was 0.915 (active). The normalized growth [22] was 0.714 (active), the normalized growth [23] was 0.725 (active) and the normalized growth [24] was 0.692 (active). The normalized growth [25] was 0.431 (active) and the normalized growth (S. cerevisiae strains, strain wild type, stronger effect = lower value) was 0.92.
